What was measured:
Assay in all cases: DAPPL (digital affinity profiling via proximity ligation, sequencing); 10 mM Tris-HCl pH 7.5, 50 mM NaCl, 1 mM DTT, 4% glycerol, room temperature, 30 min; GST-TFs on glutathione beads, 16-mer random dsDNA library, 0.1% formaldehyde crosslink after washing; high values mean tight binding
Conditions in all cases: protein: recombinant; tags: N-terminal GST; dsDNA, one strand shown
GABPA = target: T1, GABPA (Homo sapiens, UniProt Q06546 1-454)
T1 sequence: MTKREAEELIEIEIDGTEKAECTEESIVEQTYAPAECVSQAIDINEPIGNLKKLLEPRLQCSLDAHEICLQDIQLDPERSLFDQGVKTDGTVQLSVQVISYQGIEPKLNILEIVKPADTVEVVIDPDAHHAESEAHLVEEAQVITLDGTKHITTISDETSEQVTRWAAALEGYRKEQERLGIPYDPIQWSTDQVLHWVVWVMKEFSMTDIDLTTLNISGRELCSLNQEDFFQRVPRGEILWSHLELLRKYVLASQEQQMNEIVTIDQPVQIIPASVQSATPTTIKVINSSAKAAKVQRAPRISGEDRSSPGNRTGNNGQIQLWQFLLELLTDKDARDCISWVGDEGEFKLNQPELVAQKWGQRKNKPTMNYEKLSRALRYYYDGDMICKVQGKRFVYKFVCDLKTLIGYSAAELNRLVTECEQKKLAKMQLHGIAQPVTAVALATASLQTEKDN
In short: (§1)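 After expression in yeast as GST fusions, human transcription factors were bound to glutathione beads, DNA-barcoded and mixed with a tag-only sample. The pools were incubated with 200 nmole of a 16-mer random double-stranded DNA library in Tris/NaCl/DTT/glycerol buffer (30 min, room temperature), washed and crosslinked with 0.1% formaldehyde. Proximity ligation with BsaI/T4 ligase ran for 1 h at 37 °C, before PCR amplification and sequencing on an Illumina NextSeq500. Binding signal is a hexamer's read frequency for a factor divided by its frequency for the tag-only sample.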

ELK3 = target: T2, ELK3 (Homo sapiens, UniProt P41970 1-407)
T2 sequence: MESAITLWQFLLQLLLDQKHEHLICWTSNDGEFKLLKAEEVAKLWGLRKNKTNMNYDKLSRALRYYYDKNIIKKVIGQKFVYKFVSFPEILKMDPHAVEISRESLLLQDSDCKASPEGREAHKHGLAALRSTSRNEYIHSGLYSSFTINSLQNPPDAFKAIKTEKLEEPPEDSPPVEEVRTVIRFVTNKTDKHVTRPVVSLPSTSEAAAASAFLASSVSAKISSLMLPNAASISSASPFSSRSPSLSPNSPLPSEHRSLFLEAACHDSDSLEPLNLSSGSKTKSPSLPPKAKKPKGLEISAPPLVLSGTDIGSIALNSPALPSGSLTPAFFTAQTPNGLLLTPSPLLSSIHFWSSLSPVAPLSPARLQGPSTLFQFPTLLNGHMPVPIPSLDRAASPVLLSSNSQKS
In short: as §1

ETV5 = ETV5 (Homo sapiens, UniProt P41161 1-510)
In short: as §1

ETV1 = ETV1 (Homo sapiens, UniProt P50549 1-477)
In short: as §1

ERF = target: T3, ERF (Homo sapiens, UniProt P50548 1-548)
T3 sequence: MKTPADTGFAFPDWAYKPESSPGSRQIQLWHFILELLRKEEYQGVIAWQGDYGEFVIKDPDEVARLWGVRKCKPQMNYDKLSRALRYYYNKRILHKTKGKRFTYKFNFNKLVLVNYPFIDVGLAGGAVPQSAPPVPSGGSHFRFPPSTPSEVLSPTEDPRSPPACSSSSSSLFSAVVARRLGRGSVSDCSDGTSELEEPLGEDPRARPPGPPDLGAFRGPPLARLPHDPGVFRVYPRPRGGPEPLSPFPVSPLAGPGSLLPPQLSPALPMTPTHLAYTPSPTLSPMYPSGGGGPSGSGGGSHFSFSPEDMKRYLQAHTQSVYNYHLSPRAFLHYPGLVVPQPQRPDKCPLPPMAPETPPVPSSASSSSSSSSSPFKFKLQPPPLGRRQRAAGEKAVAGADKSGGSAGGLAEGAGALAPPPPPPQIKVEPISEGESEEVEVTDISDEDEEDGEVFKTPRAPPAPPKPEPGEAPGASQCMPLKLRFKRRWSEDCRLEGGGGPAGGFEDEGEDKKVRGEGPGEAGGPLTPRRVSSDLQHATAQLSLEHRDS
In short: as §1

ETS2 = target: T4, ETS2 (Homo sapiens, UniProt P15036 1-469)
T4 sequence: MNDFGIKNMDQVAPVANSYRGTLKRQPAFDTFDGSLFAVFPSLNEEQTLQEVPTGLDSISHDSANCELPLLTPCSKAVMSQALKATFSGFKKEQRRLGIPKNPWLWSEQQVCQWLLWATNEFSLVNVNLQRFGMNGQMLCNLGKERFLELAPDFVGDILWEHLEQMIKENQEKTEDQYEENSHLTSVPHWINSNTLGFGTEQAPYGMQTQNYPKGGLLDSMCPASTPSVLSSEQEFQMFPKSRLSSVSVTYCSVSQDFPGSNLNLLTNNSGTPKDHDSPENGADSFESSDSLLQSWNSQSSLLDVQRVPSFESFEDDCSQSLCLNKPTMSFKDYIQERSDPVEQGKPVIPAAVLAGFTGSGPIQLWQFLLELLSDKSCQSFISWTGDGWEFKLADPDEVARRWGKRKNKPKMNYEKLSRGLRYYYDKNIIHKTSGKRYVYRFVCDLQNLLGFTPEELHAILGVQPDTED
In short: as §1

ELK1 = target: T5, ELK1 (Homo sapiens, UniProt P19419 1-428)
T5 sequence: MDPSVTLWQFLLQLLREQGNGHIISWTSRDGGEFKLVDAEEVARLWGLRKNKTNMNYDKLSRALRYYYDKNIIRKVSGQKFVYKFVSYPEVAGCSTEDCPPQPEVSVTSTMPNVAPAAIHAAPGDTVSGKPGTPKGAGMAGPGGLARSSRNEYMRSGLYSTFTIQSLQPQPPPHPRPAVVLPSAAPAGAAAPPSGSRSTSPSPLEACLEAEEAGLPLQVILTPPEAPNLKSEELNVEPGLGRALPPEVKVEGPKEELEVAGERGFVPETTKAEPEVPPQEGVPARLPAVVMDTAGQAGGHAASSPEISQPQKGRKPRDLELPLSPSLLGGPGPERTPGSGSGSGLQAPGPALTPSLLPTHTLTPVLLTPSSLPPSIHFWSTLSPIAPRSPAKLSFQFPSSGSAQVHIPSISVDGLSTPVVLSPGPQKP
In short: as §1

SPIB = SPIB (Homo sapiens, UniProt Q01892 1-262)
In short: as §1

SPIC = target: T6, SPIC (Homo sapiens, UniProt Q8N5J4 1-248)
T6 sequence: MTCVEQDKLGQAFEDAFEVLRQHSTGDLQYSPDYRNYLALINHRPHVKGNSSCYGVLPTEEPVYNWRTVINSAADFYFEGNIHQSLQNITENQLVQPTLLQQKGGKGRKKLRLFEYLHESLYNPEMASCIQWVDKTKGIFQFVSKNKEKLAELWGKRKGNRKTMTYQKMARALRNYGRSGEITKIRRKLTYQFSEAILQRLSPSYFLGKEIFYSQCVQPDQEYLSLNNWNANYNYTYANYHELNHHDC
In short: as §1

ELF4 = ELF4 (Homo sapiens, UniProt Q99607 1-663)
In short: as §1

ELK4 = target: T7, ELK4 (Homo sapiens, UniProt P28324-2 1-405)
T7 sequence: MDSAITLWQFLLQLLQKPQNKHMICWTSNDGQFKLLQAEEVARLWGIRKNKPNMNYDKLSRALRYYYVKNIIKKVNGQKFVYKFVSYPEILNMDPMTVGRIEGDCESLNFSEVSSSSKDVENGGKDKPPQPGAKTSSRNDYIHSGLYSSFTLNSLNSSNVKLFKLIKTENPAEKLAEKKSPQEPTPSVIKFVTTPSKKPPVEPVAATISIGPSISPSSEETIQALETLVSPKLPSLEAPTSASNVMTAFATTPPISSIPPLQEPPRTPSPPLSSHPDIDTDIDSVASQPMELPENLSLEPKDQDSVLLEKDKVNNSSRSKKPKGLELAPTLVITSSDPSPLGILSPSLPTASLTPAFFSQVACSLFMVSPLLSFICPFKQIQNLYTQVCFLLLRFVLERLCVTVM
In short: as §1

ELF3 = target: T8, ELF3 (Homo sapiens, UniProt P78545 1-371)
T8 sequence: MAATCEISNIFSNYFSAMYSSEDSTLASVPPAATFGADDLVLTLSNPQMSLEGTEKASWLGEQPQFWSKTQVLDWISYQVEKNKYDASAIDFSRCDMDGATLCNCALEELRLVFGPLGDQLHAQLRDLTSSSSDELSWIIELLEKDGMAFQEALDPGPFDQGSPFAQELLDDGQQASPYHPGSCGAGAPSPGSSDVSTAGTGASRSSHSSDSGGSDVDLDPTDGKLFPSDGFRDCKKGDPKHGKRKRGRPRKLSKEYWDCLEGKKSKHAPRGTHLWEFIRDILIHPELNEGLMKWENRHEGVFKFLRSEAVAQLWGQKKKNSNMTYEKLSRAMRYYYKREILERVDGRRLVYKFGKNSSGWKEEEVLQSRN
In short: as §1

ETV3L = target: T9, ETV3L (Homo sapiens, UniProt Q6ZN32 1-361)
T9 sequence: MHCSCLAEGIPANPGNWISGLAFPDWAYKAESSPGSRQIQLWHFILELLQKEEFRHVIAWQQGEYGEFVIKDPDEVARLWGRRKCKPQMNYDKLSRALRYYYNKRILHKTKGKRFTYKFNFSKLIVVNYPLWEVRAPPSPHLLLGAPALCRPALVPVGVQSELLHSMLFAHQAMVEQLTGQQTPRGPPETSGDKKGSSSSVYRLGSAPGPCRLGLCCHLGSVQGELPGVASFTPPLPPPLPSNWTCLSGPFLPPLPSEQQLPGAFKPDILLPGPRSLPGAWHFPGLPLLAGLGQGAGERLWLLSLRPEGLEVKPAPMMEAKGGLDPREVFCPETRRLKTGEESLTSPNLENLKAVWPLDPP
In short: as §1

ETV7 = target: T10, ETV7 (Homo sapiens, UniProt Q9Y603 1-341)
T10 sequence: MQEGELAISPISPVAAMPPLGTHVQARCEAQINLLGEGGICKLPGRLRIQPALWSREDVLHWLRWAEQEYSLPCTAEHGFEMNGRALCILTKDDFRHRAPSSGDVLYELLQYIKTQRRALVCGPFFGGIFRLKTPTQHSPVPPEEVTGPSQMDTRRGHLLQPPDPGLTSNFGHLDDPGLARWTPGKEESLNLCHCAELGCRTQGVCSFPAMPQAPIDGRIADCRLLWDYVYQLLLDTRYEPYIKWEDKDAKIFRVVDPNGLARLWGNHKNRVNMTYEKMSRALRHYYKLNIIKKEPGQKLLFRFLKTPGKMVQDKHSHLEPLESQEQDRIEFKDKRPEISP
In short: as §1

ETV3 = target: T11, ETV3 (Homo sapiens, UniProt P41162-2 1-143)
T11 sequence: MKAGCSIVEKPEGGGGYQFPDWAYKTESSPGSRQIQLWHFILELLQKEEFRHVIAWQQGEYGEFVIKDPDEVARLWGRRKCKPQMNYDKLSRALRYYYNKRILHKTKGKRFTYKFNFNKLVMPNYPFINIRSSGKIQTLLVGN
In short: as §1

ELF1 = ELF1 (Homo sapiens, UniProt P32519 1-619)
In short: as §1

EHF = target: T12, EHF (Homo sapiens, UniProt Q9NZC4 1-300)
T12 sequence: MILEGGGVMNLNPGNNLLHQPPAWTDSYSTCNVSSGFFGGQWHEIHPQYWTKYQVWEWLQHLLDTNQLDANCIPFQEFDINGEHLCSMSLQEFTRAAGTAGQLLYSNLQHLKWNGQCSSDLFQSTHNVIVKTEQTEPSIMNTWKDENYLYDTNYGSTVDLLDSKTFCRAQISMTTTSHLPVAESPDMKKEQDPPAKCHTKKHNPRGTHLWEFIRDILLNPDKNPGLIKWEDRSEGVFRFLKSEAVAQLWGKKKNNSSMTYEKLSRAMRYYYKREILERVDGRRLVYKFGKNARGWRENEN
In short: as §1

ETV6 = ETV6 (Homo sapiens, UniProt P41212 1-452)
In short: as §1

Sequence of ETV5 (P41161 whole entry): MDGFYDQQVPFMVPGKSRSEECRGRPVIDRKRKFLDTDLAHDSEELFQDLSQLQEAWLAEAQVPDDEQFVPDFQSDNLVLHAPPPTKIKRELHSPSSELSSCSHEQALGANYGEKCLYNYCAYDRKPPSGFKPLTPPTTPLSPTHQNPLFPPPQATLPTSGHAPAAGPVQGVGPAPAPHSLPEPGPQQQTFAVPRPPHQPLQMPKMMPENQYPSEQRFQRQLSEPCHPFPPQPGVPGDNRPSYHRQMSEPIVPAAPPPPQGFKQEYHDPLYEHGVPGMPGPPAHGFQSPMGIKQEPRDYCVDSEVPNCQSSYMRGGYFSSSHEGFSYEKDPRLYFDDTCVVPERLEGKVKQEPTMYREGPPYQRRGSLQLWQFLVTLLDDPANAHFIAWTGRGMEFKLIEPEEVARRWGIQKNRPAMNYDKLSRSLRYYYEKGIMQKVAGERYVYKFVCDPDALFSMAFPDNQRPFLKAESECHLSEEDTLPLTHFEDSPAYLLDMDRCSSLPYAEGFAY
Sequence of ELF4 (Q99607 whole entry): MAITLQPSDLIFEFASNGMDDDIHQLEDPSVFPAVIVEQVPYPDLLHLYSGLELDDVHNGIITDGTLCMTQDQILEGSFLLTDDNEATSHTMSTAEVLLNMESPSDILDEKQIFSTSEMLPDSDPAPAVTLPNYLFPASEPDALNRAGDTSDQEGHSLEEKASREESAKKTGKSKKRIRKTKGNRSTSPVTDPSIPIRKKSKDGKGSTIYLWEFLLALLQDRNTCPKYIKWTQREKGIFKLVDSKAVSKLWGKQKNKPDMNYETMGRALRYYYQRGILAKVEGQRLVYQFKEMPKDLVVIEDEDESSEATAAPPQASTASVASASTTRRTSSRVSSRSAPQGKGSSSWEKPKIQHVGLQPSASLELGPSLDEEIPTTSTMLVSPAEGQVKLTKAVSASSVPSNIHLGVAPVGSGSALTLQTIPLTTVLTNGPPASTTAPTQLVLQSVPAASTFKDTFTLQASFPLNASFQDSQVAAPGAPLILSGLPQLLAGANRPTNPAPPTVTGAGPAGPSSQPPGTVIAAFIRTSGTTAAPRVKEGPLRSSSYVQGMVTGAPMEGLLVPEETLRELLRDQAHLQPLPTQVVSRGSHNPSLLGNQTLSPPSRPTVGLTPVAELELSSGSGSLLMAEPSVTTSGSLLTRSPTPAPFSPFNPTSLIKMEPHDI
Sequence of SPIB (Q01892 whole entry): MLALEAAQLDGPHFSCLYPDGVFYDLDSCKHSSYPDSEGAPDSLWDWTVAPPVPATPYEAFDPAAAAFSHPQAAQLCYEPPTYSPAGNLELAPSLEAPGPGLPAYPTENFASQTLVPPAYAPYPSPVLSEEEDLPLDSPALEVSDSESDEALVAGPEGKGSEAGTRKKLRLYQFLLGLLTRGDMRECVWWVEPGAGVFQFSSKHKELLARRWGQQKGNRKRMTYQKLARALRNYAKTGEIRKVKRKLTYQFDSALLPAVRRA
Sequence of ETV6 (P41212 whole entry): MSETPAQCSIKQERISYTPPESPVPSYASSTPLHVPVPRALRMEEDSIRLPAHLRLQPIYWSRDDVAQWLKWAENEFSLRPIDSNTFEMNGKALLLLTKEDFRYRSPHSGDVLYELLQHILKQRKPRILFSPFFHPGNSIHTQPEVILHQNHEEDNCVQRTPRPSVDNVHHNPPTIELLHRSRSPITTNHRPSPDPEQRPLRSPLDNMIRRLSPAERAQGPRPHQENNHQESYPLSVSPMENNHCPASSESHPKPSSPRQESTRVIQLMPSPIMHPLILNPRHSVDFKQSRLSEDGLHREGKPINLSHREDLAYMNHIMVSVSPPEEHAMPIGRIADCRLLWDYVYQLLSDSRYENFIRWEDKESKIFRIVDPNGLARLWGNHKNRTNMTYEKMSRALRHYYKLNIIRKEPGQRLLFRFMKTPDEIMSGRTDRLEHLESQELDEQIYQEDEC
Sequence of ETV1 (P50549 whole entry): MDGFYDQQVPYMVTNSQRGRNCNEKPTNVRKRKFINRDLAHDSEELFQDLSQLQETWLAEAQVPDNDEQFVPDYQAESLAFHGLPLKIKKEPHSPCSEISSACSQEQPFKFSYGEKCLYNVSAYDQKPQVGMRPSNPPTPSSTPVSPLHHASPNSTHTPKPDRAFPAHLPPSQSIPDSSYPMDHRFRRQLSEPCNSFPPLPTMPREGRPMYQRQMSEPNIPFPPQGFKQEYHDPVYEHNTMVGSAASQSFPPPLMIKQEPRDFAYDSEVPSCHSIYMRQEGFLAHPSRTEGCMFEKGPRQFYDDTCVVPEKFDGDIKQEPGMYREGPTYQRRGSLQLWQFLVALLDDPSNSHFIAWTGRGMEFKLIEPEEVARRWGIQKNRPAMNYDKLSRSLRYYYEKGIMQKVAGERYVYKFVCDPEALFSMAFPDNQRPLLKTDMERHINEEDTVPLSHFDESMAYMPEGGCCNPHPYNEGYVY
Sequence of ELF1 (P32519 whole entry): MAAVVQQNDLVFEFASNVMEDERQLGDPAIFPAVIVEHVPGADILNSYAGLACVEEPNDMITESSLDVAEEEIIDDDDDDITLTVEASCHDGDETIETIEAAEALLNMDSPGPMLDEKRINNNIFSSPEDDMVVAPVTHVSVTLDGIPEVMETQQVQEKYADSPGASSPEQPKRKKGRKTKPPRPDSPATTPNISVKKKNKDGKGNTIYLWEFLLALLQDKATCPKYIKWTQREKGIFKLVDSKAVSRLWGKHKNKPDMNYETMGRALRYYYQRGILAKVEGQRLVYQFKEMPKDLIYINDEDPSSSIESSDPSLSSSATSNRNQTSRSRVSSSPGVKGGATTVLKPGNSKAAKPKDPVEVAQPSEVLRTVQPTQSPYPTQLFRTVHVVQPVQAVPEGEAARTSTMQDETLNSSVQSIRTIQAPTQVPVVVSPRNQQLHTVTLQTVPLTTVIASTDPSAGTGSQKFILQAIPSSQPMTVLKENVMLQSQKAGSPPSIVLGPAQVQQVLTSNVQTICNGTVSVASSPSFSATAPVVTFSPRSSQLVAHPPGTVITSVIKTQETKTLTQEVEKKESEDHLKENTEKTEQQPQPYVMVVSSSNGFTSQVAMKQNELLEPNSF

Sequence | binding signal (GABPA) | binding signal (ELK3) | binding signal (ETV5) | binding signal (ETV1) | binding signal (ERF) | binding signal (ETS2) | binding signal (ELK1) | binding signal (SPIB) | binding signal (SPIC) | binding signal (ELF4) | binding signal (ELK4) | binding signal (ELF3) | binding signal (ETV3L) | binding signal (ETV7) | binding signal (ETV3) | binding signal (ELF1) | binding signal (EHF) | binding signal (ETV6)
AGCTCG | 1.04 fold enrichment (6-mer frequency, TF over GST control) | 1.04 fold enrichment (6-mer frequency, TF over GST control) | 1.04 fold enrichment (6-mer frequency, TF over GST control) | 1.01 fold enrichment (6-mer frequency, TF over GST control) | 1.08 fold enrichment (6-mer frequency, TF over GST control) | 1.01 fold enrichment (6-mer frequency, TF over GST control) |  |  |  |  |  |  |  |  |  |  |  | 
CGCGCG | 1.05 fold enrichment (6-mer frequency, TF over GST control) | 1.04 fold enrichment (6-mer frequency, TF over GST control) | 1.01 fold enrichment (6-mer frequency, TF over GST control) |  |  |  | 1.07 fold enrichment (6-mer frequency, TF over GST control) | 1.11 fold enrichment (6-mer frequency, TF over GST control) | 1.14 fold enrichment (6-mer frequency, TF over GST control) | 1 fold enrichment (6-mer frequency, TF over GST control) | 1.14 fold enrichment (6-mer frequency, TF over GST control) | 1.06 fold enrichment (6-mer frequency, TF over GST control) | 1.07 fold enrichment (6-mer frequency, TF over GST control) | 1.03 fold enrichment (6-mer frequency, TF over GST control) | 1.1 fold enrichment (6-mer frequency, TF over GST control) |  |  | 
TCGAAC | 1.02 fold enrichment (6-mer frequency, TF over GST control) | 1.06 fold enrichment (6-mer frequency, TF over GST control) | 1.01 fold enrichment (6-mer frequency, TF over GST control) |  | 1.07 fold enrichment (6-mer frequency, TF over GST control) | 1.03 fold enrichment (6-mer frequency, TF over GST control) | 1.01 fold enrichment (6-mer frequency, TF over GST control) | 1.03 fold enrichment (6-mer frequency, TF over GST control) |  | 1.01 fold enrichment (6-mer frequency, TF over GST control) | 1.05 fold enrichment (6-mer frequency, TF over GST control) | 1.05 fold enrichment (6-mer frequency, TF over GST control) | 1.07 fold enrichment (6-mer frequency, TF over GST control) | 1.04 fold enrichment (6-mer frequency, TF over GST control) |  | 1.09 fold enrichment (6-mer frequency, TF over GST control) | 1.07 fold enrichment (6-mer frequency, TF over GST control) | 1 fold enrichment (6-mer frequency, TF over GST control)

From publication PMC7862700, “An all-to-all approach to the identification of sequence-specific readers for epigenetic DNA modifications on cytosine”
